Test results published in PubChem BioAssay AID1159580 (chemical genetic matrix, 2015).
About 2,000 (36%) of roughly 5,500 compounds were called active. Roughly 18% stayed inconclusive and do not appear here. Rule as the data show it: active = normalized growth mostly below about 0.91 (no sharp cut-off); inconclusive = no clear call, values can overlap the other calls; inactive = mostly above about 0.92. Some of the results follow.

Experiment: chemical genetic growth profiling, strain panel (AID 1159580);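 also: tested at 20 µM; growth read once vehicle control cultures reached saturation at 30 °C; 1 = growth at the plate median or of vehicle wells; lower values mean less growth of the strain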
Conditions: growth OD

Measured: normalized growth

CC1CC2C3CC(F)C4=CC(=O)C=CC4(C)C3(F)C(O)CC2(C)C1(O)C(=O)CO (centres undefined)
inactive: S. cerevisiae deletion strains, locus YJR043C, strain POL32, stronger effect = lower value 1.08 | S. cerevisiae deletion strains, locus YJR075W, strain HOC1, stronger effect = lower value 1.02 | S. cerevisiae deletion strains, locus YKL009W, strain mrt4, stronger effect = lower value 1.01 | S. cerevisiae deletion strains, locus YKL068W, stronger effect = lower value 1.01 | S. cerevisiae deletion strains, locus YKL085W, strain MDH1 (second series), stronger effect = lower value 1.01 | S. cerevisiae deletion strains, locus YKL085W, strain MDH1, stronger effect = lower value 1.01 | S. cerevisiae deletion strains, locus YKL160W, strain elf1, stronger effect = lower value 0.984 | S. cerevisiae deletion strains, locus YKL190W, strain CNB1, stronger effect = lower value 1.02 | S. cerevisiae deletion strains, locus YKR001C, strain vps1, stronger effect = lower value 1.03 | S. cerevisiae deletion strains, locus YKR026C, strain gcn3, stronger effect = lower value 0.998 | S. cerevisiae deletion strains, locus YKR091W, strain srl3, stronger effect = lower value 1 | S. cerevisiae deletion strains, locus YLL001W, strain dnm1, stronger effect = lower value 0.984 | S. cerevisiae deletion strains, locus YLL026W, stronger effect = lower value 0.997 | S. cerevisiae deletion strains, locus YLL041C, strain sdh2, stronger effect = lower value 0.999 | S. cerevisiae deletion strains, locus YLR027C, strain aat2, stronger effect = lower value 0.997 | S. cerevisiae deletion strains, locus YLR039C, strain RIC1, stronger effect = lower value 1.08 | S. cerevisiae deletion strains, locus YLR058C, strain SHM2, stronger effect = lower value 1.02 | S. cerevisiae deletion strains, locus YLR102C, strain apc9, stronger effect = lower value 1.02 | S. cerevisiae deletion strains, locus YLR221C, strain rsa3, stronger effect = lower value 0.985 | S. cerevisiae deletion strains, locus YLR258W, strain gsy2, stronger effect = lower value 0.995 | S. cerevisiae deletion strains, locus YLR262C, strain YPT6 (second series), stronger effect = lower value 0.984 | S. cerevisiae deletion strains, locus YLR262C, strain YPT6, stronger effect = lower value 1.08 | S. cerevisiae deletion strains, locus YLR268W, strain sec22, stronger effect = lower value 1.02 | S. cerevisiae deletion strains, locus YLR320W, strain mms22, stronger effect = lower value 0.993 | S. cerevisiae deletion strains, locus YLR330W, strain CHS5, stronger effect = lower value 1.02 | S. cerevisiae deletion strains, locus YLR342W, strain FKS1 (second series), stronger effect = lower value 1.1 | S. cerevisiae deletion strains, locus YLR342W, strain FKS1, stronger effect = lower value 0.991 | S. cerevisiae deletion strains, locus YLR357W, strain rsc2, stronger effect = lower value 1.01 | S. cerevisiae deletion strains, locus YLR370C, strain arc18, stronger effect = lower value 1 | S. cerevisiae deletion strains, locus YLR371W, strain rom2, stronger effect = lower value 1.01 | S. cerevisiae deletion strains, locus YLR384C, strain iki3, stronger effect = lower value 0.986 | S. cerevisiae deletion strains, locus YLR418C, strain cdc73, stronger effect = lower value 1 | S. cerevisiae deletion strains, locus YML016C, strain PPZ1, stronger effect = lower value 1.02 | S. cerevisiae deletion strains, locus YML032C, strain rad52, stronger effect = lower value 1.05 | S. cerevisiae deletion strains, locus YML120C, strain ndi1, stronger effect = lower value 1 | S. cerevisiae deletion strains, locus YML124C, strain tub3, stronger effect = lower value 1.02 | S. cerevisiae deletion strains, locus YMR058W, strain fet3, stronger effect = lower value 1.01 | S. cerevisiae deletion strains, locus YMR078C, strain ctf18, stronger effect = lower value 1.02 | S. cerevisiae deletion strains, locus YMR125W, strain sto1, stronger effect = lower value 0.986 | S. cerevisiae deletion strains, locus YMR129W, stronger effect = lower value 1 | S. cerevisiae deletion strains, locus YMR205C, strain PFK2, stronger effect = lower value 0.984 | S. cerevisiae deletion strains, locus YMR223W, strain ubp8, stronger effect = lower value 1.04 | S. cerevisiae deletion strains, locus YMR231W, strain pep5, stronger effect = lower value 0.995 | S. cerevisiae deletion strains, locus YMR263W, strain SAP30, stronger effect = lower value 1.04 | S. cerevisiae deletion strains, locus YMR307W, strain GAS1, stronger effect = lower value 1.09 | S. cerevisiae deletion strains, locus YNL067W, strain RPL9B, stronger effect = lower value 1.03 | S. cerevisiae deletion strains, locus YNL071W, strain lat1, stronger effect = lower value 0.999 | S. cerevisiae deletion strains, locus YNL128W, strain TEP1, stronger effect = lower value 1.01 | S. cerevisiae deletion strains, locus YNL153C, strain GIM3, stronger effect = lower value 1.03 | S. cerevisiae deletion strains, locus YNL209W, strain ssb2, stronger effect = lower value 0.996 | S. cerevisiae deletion strains, locus YNL233W, strain BNI4, stronger effect = lower value 1.02 | S. cerevisiae deletion strains, locus YNL248C, strain rpa49, stronger effect = lower value 1.01 | S. cerevisiae deletion strains, locus YNL250W, strain rad50, stronger effect = lower value 1.04 | S. cerevisiae deletion strains, locus YNL271C, strain bni1, stronger effect = lower value 1.03 | S. cerevisiae deletion strains, locus YNL298W, strain CLA4, stronger effect = lower value 1.03 | S. cerevisiae deletion strains, locus YNL307C, strain MCK1, stronger effect = lower value 1.05 | S. cerevisiae deletion strains, locus YNL322C, strain KRE1 (second series), stronger effect = lower value 0.974 | S. cerevisiae deletion strains, locus YNL322C, strain KRE1, stronger effect = lower value 1.02 | S. cerevisiae deletion strains, locus YNR049C, strain mso1, stronger effect = lower value 0.992 | S. cerevisiae deletion strains, locus YNR052C, strain pop2, stronger effect = lower value 1.03 | S. cerevisiae deletion strains, locus YOL006C, strain TOP1, stronger effect = lower value 1.06 | S. cerevisiae deletion strains, locus YOL012C, strain htz1 0.779 | S. cerevisiae deletion strains, locus YOL147C, strain pex11, stronger effect = lower value 1.02 | S. cerevisiae deletion strains, locus YOR001W, strain rrp6, stronger effect = lower value 1.03 | S. cerevisiae deletion strains, locus YOR061W, strain CKA2, stronger effect = lower value 1.02 | S. cerevisiae deletion strains, locus YOR069W, strain VPS5, stronger effect = lower value 1.01 | S. cerevisiae deletion strains, locus YOR070C, strain gyp1, stronger effect = lower value 1 | S. cerevisiae deletion strains, locus YOR080W, strain dia2, stronger effect = lower value 0.995 | S. cerevisiae deletion strains, locus YOR083W, strain WHI5, stronger effect = lower value 0.965 | S. cerevisiae deletion strains, locus YOR106W, strain vam3, stronger effect = lower value 0.97 | S. cerevisiae deletion strains, locus YOR136W, strain idh2, stronger effect = lower value 1.03 | S. cerevisiae deletion strains, locus YOR144C, strain elg1, stronger effect = lower value 1.02 | S. cerevisiae deletion strains, locus YOR184W, strain ser1, stronger effect = lower value 1.08 | S. cerevisiae deletion strains, locus YOR265W, strain rbl2, stronger effect = lower value 1.01 | S. cerevisiae deletion strains, locus YOR270C, strain vph1, stronger effect = lower value 0.928 | S. cerevisiae deletion strains, locus YOR290C, strain snf2, stronger effect = lower value 0.988 | S. cerevisiae deletion strains, locus YOR316C, strain cot1, stronger effect = lower value 1.03 | S. cerevisiae deletion strains, locus YPL051W, strain arl3, stronger effect = lower value 0.989 | S. cerevisiae deletion strains, locus YPL055C, strain LGE1, stronger effect = lower value 1.09 | S. cerevisiae deletion strains, locus YPL078C, strain atp4, stronger effect = lower value 1.03 | S. cerevisiae deletion strains, locus YPL106C, strain sse1, stronger effect = lower value 0.957 | S. cerevisiae deletion strains, locus YPL240C, strain hsp82, stronger effect = lower value 1 | S. cerevisiae deletion strains, locus YPL241C, strain CIN2, stronger effect = lower value 1.02 | S. cerevisiae deletion strains, locus YPR119W, strain clb2, stronger effect = lower value 1.01 | S. cerevisiae deletion strains, locus YPR141C, strain kar3, stronger effect = lower value 1.02 | S. cerevisiae deletion strains, locus YPR163C, strain tif3, stronger effect = lower value 1.04 | S. cerevisiae deletion strains, locus YPR167C, strain met16, stronger effect = lower value 1.01 | S. cerevisiae deletion strains, strain wtn01, stronger effect = lower value 1.02 | S. cerevisiae strains, strain wild type, stronger effect = lower value 1.03
